Results from the supplement of paper PMC3616981.

Compound: CC(C)c1cccc(C(C)C)c1N1C(=O)c2ccc(O)cc2C1=O
Experiment: reporter fold induction vs vehicle; higher = higher reporter activity
Experimental: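 Attagene multiplexed transcription-factor reporter assay (48 cis response elements and 25 trans nuclear-receptor constructs) treated with 5HPP-33 at 8 concentrations (0.091–200 µM). The response is fold induction of reporter activity relative to vehicle control. Cell line and time not stated in the paper; tested in ToxCast Phase II for this study.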

With RARa_TRANS the reporter fold induction (0.091 µM) was 1.04, the reporter fold induction (0.274 µM) was 0.782 and the reporter fold induction (0.823 µM) was 1.21. It also gave a reporter fold induction (2.469 µM) of 1.2, a reporter fold induction (7.407 µM) of 1.48 and a reporter fold induction (22.22 µM) of 2.4. For the same target, the reporter fold induction (66.67 µM) was 2.07 and the reporter fold induction (200 µM) was 0.506.

With RARb_TRANS the reporter fold induction (0.091 µM) was 0.778, the reporter fold induction (0.274 µM) was 0.835 and the reporter fold induction (0.823 µM) was 0.897. For the same target, the reporter fold induction (2.469 µM) was 0.861, the reporter fold induction (7.407 µM) was 1.51 and the reporter fold induction (22.22 µM) was 1.95. The reporter fold induction (66.67 µM) was 1.29 and the reporter fold induction (200 µM) was 0.429.

E2F_CIS showed a reporter fold induction (0.091 µM) of 1.02, a reporter fold induction (0.274 µM) of 0.922 and a reporter fold induction (0.823 µM) of 0.954. It also gave a reporter fold induction (2.469 µM) of 1.04, a reporter fold induction (7.407 µM) of 0.971 and a reporter fold induction (22.22 µM) of 0.968. It also gave a reporter fold induction (66.67 µM) of 0.945 and a reporter fold induction (200 µM) of 1.23.

Target GR_TRANS has a reporter fold induction (0.091 µM) of 0.906, a reporter fold induction (0.274 µM) of 1.07 and a reporter fold induction (0.823 µM) of 1.06. The reporter fold induction (2.469 µM) was 1.18, the reporter fold induction (7.407 µM) was 0.95 and the reporter fold induction (22.22 µM) was 1.13. The reporter fold induction (66.67 µM) was 1.24 and the reporter fold induction (200 µM) was 1.38.

DR5_CIS was tested, and the reporter fold induction (0.091 µM) was 0.96, the reporter fold induction (0.274 µM) was 1.09 and the reporter fold induction (0.823 µM) was 1.11. It also gave a reporter fold induction (2.469 µM) of 0.929, a reporter fold induction (7.407 µM) of 1.98 and a reporter fold induction (22.22 µM) of 2.11. It also gave a reporter fold induction (66.67 µM) of 1.71 and a reporter fold induction (200 µM) of 2.04.
